The source of these data is PubChem BioAssay (NCATS).

Test [1] in a line: Quantitative High-Throughput drug screen in 47 multiple myeloma cell lines against the NCATS MIPE library collection: VP6_DJ cell viability assay (AID 1919867). Note: nearly all actives have a fitted effect of over 40% in size. In short, it runs like this:
(§1)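 Inhibition of viability over 48 h was scored by ATP content (CellTiter-Glo) in 500-cell wells. Zero and full viability were defined by media-only and DMSO-only wells.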

A short description of test [2]: Quantitative High-Throughput drug screen in 47 multiple myeloma cell lines against the NCATS MIPE library collection: UTMC2_PLB cell viability assay (AID 1919868). Note: nearly all actives have a fitted effect of over 55% in size. The following applies: CellTiter-Glo ATP luminescence, 48 h; viability (% of DMSO control): at 45.8 µM (top of the series). In outline:
as §1
On the technique in general: ATP-based viability assays read luminescence as a measure of living cells.

Test [3] can be described thus: Quantitative High-Throughput drug screen in 47 multiple myeloma cell lines against the NCATS MIPE library collection: PE2_PLB cell viability assay (AID 1919869). Note: nearly all actives have a fitted effect of over 35% in size. In outline:
as §1

The nature of test [4]: Quantitative High-Throughput drug screen in 47 multiple myeloma cell lines against the NCATS MIPE library collection: PCM6_Riken cell viability assay (AID 1919870). Note: nearly all actives have a fitted effect of over 30% in size. In outline:
as §1

Test [5] in a line: Quantitative High-Throughput drug screen in 47 multiple myeloma cell lines against the NCATS MIPE library collection: OPM2_DSMZ cell viability assay (AID 1919872). Note: nearly all actives have a fitted effect of over 30% in size. In short, it runs like this: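 Viability readout: CellTiter-Glo luminescence following 5 min room-temperature incubation with reagent. Prior exposure: 48 h, 37C, humidified 5% CO2, 500 cells per well.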
The nature of test [6]: Quantitative High-Throughput drug screen in 47 multiple myeloma cell lines against the NCATS MIPE library collection: KMS11_JCRBsus cell viability assay (AID 1919873). Note: nearly all actives have a fitted effect of over 50% in size. In short, it runs like this:
as §1

Test [7] is described as follows: Quantitative High-Throughput drug screen in 47 multiple myeloma cell lines against the NCATS MIPE library collection: KMS28BM_JCRB cell viability assay (AID 1919874). Note: nearly all actives have a fitted effect of over 35% in size. In outline:
as §1

Test [8] can be described thus: Quantitative High-Throughput drug screen in 47 multiple myeloma cell lines against the NCATS MIPE library collection: RPMI8226_ATCC cell viability assay (AID 1919871). Note: nearly all actives have a fitted effect of over 30% in size. In outline:
as §1

Inconclusive results are not listed. The source made the active and inactive calls. Calls come from the whole dose curve; as a rule, active = well fitted cell-killing curve with a large enough effect; inconclusive = small, poorly fitted or top-dose-only effect, or effect the other way; inactive = no such curve, though single readings can be large or run the other way.
Potency is the fitted concentration of half-maximal effect.

`CCCCCCCCCCCCCC(=O)N[C@H](CO)[C@H](O)c1ccc([N+](=O)[O-])cc1`: the Potency in test [1] was 26.4 µM (active); in test [2], 18.7 µM (active); in test [3], 26.4 µM (active); in test [4] it was 20.9 µM (active); in test [6], 23.5 µM (active). The Potency result in test [5] was “inactive”.

As to `CCNC(=O)c1noc(-c2cc(C(C)C)c(O)cc2O)c1-c1ccc(CN2CCOCC2)cc1`, the Potency in test [1] was 0.0372 µM (active); in test [2], 0.0833 µM (active); in test [3], 0.105 µM (active); in test [4] it was 0.0526 µM (active); in test [6], 0.0235 µM (active); in test [7], 0.0332 µM (active).

Regarding `Fc1ccc(C(c2ccc(F)cc2)N2CCN(CC=Cc3ccccc3)CC2)cc1`, the Potency is 8.33 µM (active) in test [1], 5.26 µM (active) in test [3] and 16.6 µM (active) in test [8]. Also, the Potency result in test [2] and in test [5] was “inactive” each time.

For `O=S(=O)(NCCNCC=Cc1ccc(Br)cc1)c1cccc2cnccc12`, the Potency is 5.26 µM (active) in test [1]; 7.43 µM (active) in test [2]; 16.6 µM (active) in test [3]; 16.6 µM (active) in test [4]; 20.9 µM (active) in test [8]; 16.6 µM (active) in test [6].

As for `CC(C)CN(C[C@@H](O)[C@H](Cc1ccccc1)NC(=O)O[C@H]1CO[C@H]2OCC[C@H]21)S(=O)(=O)c1ccc(N)cc1`, the Potency is 8.33 µM (active) in test [1], 13.2 µM (active) in test [2], 4.69 µM (active) in test [4] and 9.35 µM (active) in test [6]. The Potency result in test [3] and in test [5] was “inactive” in each case.

In the case of `CC1(C)C(N(O)C(=O)Nc2ccc(Cl)cc2)N(c2ccc(Cl)cc2)C(=O)N1CC(=O)NN=CC=Cc1ccc([N+](=O)[O-])o1` (stereo not drawn), the Potency in test [1] was 8.33 µM (active); in test [2], 13.2 µM (active); in test [3] it was 6.62 µM (active); in test [4] it was 9.35 µM (active); in test [8] it was 11.8 µM (active); in test [5], 18.7 µM (active). Besides, the Potency in test [6] is 6.62 µM (active); in test [7] it was 8.33 µM (active).

As to `CN1CCN2c3ncccc3Cc3ccccc3C2C1` (stereo not drawn), the Potency entry in test [1], in test [2], in test [3], in test [4], in test [8] and in test [5] was “inactive” each time. In addition, the Potency entry in test [6] and in test [7] was “inactive” throughout.

Turning to `C[C@@H]1[C@H](O)[C@@H](C)C=CC=CC=CC=CC=CC=CC=C[C@H](O[C@@H]2O[C@H](C)[C@H](O)[C@H](N)[C@@H]2O)C[C@@H]2O[C@](O)(C[C@@H](O)C[C@@H](O)[C@H](O)CC[C@@H](O)C[C@@H](O)CC(=O)O[C@H]1C)C[C@H](O)[C@@H]2C(=O)O`, the Potency in test [1] was 3.72 µM (active).

For `CC1(C)[C@H]2CC[C@]3(C)[C@@H](C(=O)C=C4[C@@H]5C[C@@](C)(C(=O)O)CC[C@]5(C)CC[C@]43C)[C@@]2(C)CC[C@@H]1O`, the Potency result in test [1], in test [2], in test [3], in test [4], in test [8] and in test [5] was “inactive” each time. Moreover, the Potency entry in test [6] and in test [7] was “inactive” each time.

As to `NS(=O)(=O)c1ccc(Nc2nc(OCC3CCCCC3)c3[nH]cnc3n2)cc1`, the Potency in test [1] was 16.6 µM (active); in test [2], 11.8 µM (active); in test [3], 16.6 µM (active); in test [4], 10.5 µM (active). The Potency entry in test [8] is “inactive”.

As for `CCNC(=O)CCCC=CC[C@@H]1[C@H](C=CC(O)CCc2ccccc2)[C@@H](O)C[C@@H]1O` (stereo partly drawn), the Potency entry in test [1], in test [2], in test [3] and in test [4] was “inactive” each time. Also, the Potency in test [8] was 16.6 µM (active); in test [7], 3.32 µM (active).

As to `NS(=O)(=O)c1cc(Cl)c(Cl)c(S(N)(=O)=O)c1`, the Potency result in test [1], in test [3], in test [4], in test [8] and in test [5] was “inactive” each time.

For `CN1CCC[C@H]1CCO[C@](C)(c1ccccc1)c1ccc(Cl)cc1`, the results for the Potency in test [1], in test [2] and in test [7] were 18.7 µM (active), 14.8 µM (active) and 5.26 µM (active), respectively. Also, the Potency entry in test [8] and in test [5] was “inactive” each time.

Regarding `CN(C)CCN(Cc1ccc(Cl)cc1)c1ccccn1`, the values for the Potency in test [1], in test [2] and in test [7] were 20.9 µM (active), 16.6 µM (active) and 14.8 µM (active), respectively. Further, the Potency entry in test [8], in test [5] and in test [6] was “inactive” in each case.

On to `CNC(=O)c1cc(Oc2ccc(NC(=O)Nc3ccc(Cl)c(C(F)(F)F)c3)c(F)c2)ccn1`, for which the Potency was 2.96 µM (active) in test [1], 3.72 µM (active) in test [2], 18.7 µM (active) in test [5] and 14.8 µM (active) in test [6].

As to `Cc1ccc(S(=O)(=O)OCC(=O)Nc2ccc(C(=O)O)c(O)c2)cc1`, the Potency in test [1] was 16.6 µM (active); in test [3] it was 20.9 µM (active); in test [4] it was 20.9 µM (active). Further, the Potency result in test [8], in test [5], in test [6] and in test [7] was “inactive” throughout.

Turning to `OC1CCC(Nc2ncc3nc(Nc4c(F)cc(F)cc4F)n([C@@H]4CCOC4)c3n2)CC1` (stereo partly drawn), in test [1], the Potency is 11.8 µM (active). The Potency entry in test [2], in test [8] and in test [7] was “inactive” each time.

Take `O=C(Nc1ccc(OC(F)(F)F)cc1)c1sccc1NCc1ccnc2ccccc12`: the Potency in test [1] was 16.6 µM (active); in test [2], 23.5 µM (active); in test [3], 20.9 µM (active); in test [5], 18.7 µM (active); in test [6] it was 7.43 µM (active).

As for `COc1cccc(OC)c1-c1cc(C(=O)NC2(C(=O)O)C3CC4CC(C3)CC2C4)nn1-c1ccnc2cc(Cl)ccc12` (stereo not drawn), the Potency result in test [1], in test [2], in test [3], in test [8] and in test [6] was “inactive” throughout.

For the molecule `Clc1ccc(C2(c3ccc(-c4cn[nH]c4)cc3)CCNCC2)cc1`, the Potency was 13.2 µM (active) in test [1]; 0.148 µM (active) in test [2]; 11.8 µM (active) in test [3]; 26.4 µM (active) in test [5]; 16.6 µM (active) in test [7].

With `CN1CC(=O)NC1=NC(=O)Nc1cccc(Cl)c1`, the Potency entry in test [1], in test [5] and in test [7] was “inactive” in each case. Moreover, the Potency in test [3] was 20.9 µM (active); in test [4] it was 23.5 µM (active); in test [8], 14.8 µM (active); in test [6] it was 11.8 µM (active).
